PubChem BioAssay (EPA / NIEHS)
A structure can be active in one record and inactive in another. Active and inactive are the calls of the source. How the source made its calls: active means hit-call score of the fitted dose curve at least 0.9, where 1 is the maximum; inactive means score below 0.9.

test: ATG_ISRE_CIS: Attagene CIS-FACTORIAL HepG2 Assay for human Interferon Regulatory Factor 1 (IRF1) binding to an Interferon-Stimulated Response Element (ISRE) (AID 2282948); conditions: HepG2 ISRE cis-reporter (Attagene), mRNA transcription readout; actives raise or lower the signal
Protocol: ATG_CIS is a cell-based, multiplexed-readout assay that uses HepG2, a human liver cell line, with measurements taken at 24 hours after chemical dosing in a 24-well plate.ATG_ISRE_CIS is one of 52 assay component(s) measured or calculated from the ATG_CIS assay. It is designed to make measurements of mRNA induction, a form of inducible reporter, as detected with fluorescence intensity signals by Reverse transcription polymerase chain reaction (RT-PCR) and Capillary electrophoresis technology.Data from the assay component ATG_ISRE_CIS was analyzed into 1 assay endpoint. This assay endpoint, ATG_ISRE_CIS, was analyzed with bidirectional fitting relative to DMSO as the negative control and baseline of activity. Using a type of inducible reporter, measures of mRNA for gain or loss-of-signal activity can be used to understand the reporter gene at the transcription factor-level as they relate to the gene IRF1. Furthermore, this assay endpoint can be referred to as a primary readout, because this assay has produced multiple assay endpoints where this one serves a reporter gene function. To generalize the intended target to other relatable targets, this assay endpoint is annotated to the dna binding intended target family, where the subfamily is interferon regulatory factors.
Human liver HepG2 cells are transiently transfected with multiple reporter transcription units (MRTUs) in 6-well plates using FuGene 6 reagent (Roche; 3 ml FuGene/1 mg DNA). The MRTU constructs are regulated by a cis-regulating element (promoter). […] A major difference between the CIS and TRANS system is that in CIS activities of endogenous TFs are measured, whereas the TRANS assay evaluates changes in activities of exogenous, chimeric NR-Gal4 proteins. […] At the end of 24 hour incubation, total RNA was isolated using TriZol reagent (Invitrogen). The isolated RNA is then reverse-transcribed using oligo(dT) primer and Mo-MLV reverse transcriptase (Invitrogen) with DNAse I (Ambion) treatment for 30 min. The one-tenth of the produced cDNA was amplified by PCR using Taq DNA polymerase (Invitrogen) and two reporter sequence-specific primers. The PCR products were fluorescently labeled by primer extension with 6-arboxyfluorescein (6-FAM) 5'-labeled reporter sequence-specific primer (2 min at 95 C, 20 s at 68 C and 10 min at 72 C) and these products were digested with 5U of HpaI (New England Biolabs) for 2h at 37 C. The fragments were purified using Qiaquick PCR columns (Qiagen), analyzed on an ABI 3130xL genetic analyzer (Applied Biosystems) with peak positions identified by using a set of X-rhodamine (ROX)-labeled MapMarker1000 molecular weight standards (BioVentures). The raw capillary electrophoresis data was processed using Attagraph software (Attagene).

Row | Compound | outcome | AC50
1 | FC(F)OCC(F)(F)C(F)(F)F | inactive | 
2 | CNC(=O)N(C)c1nc2ccccc2s1 | inactive | 
3 | O=NN1CCCCCC1 | inactive | 
4 | O=C(CCl)NCO | inactive | 
5 | Cc1cccc(OP(=O)(Oc2cccc(C)c2)Oc2cccc(C)c2)c1 | inactive | 
6 | O=C(O)C1(c2ccc3c(c2)OC[C@H](Cc2ccc(-c4ccccc4)cc2)[C@H]3O)CCCC1 |  | 2.83 µM (active)
7 | CC(C)[C@@H](Nc1ccc(C(F)(F)F)cc1Cl)C(=O)OC(C#N)c1cccc(Oc2ccccc2)c1 (stereo not given in full) | inactive | 
8 | CCN(CC)C(=O)C(Cl)=C(C)OP(=O)(OC)OC | inactive | 
9 | C=CC(=O)NC(C)(C)CC(C)=O | inactive | 
10 | Nc1ccc(N)cc1 | inactive | 100 µM (active)
11 | Nc1cccnc1 | inactive | 
12 | Nc1c(Oc2ccccc2)cc(O)c2c1C(=O)c1ccccc1C2=O | inactive | 
13 | CCC[CH2][Sn]([CH2]CCC)([CH2]CCC)[CH2]CCC |  | 11.1 µM (active)
14 | CC(c1ccc(O)cc1)c1ccc(O)cc1 | inactive | 
15 | Fc1cccc(Cl)c1CCl | inactive | 
16 | C[N+](C)(C)Cc1ccccc1 | inactive | 
17 | O=c1[nH]c2ccccc2n1C1CCN(CCCC(c2ccc(F)cc2)c2ccc(F)cc2)CC1 |  | 3.71 µM (active)
18 | O=[N+]([O-])c1c2ccccc2cc2ccccc12 | inactive | 
19 | O=C(NC(=O)c1c(F)cccc1F)Nc1ccc(Cl)cc1 | inactive | 
20 | CC(C)(C1CCC(O)CC1)C1CCC(O)CC1 (stereo not given) | inactive | 

Row | Compound | outcome | AC50
21 | C#CCO | inactive | 
22 | CNC(=O)O/N=C/C(C)(C)S(C)(=O)=O | inactive | 
23 | Cc1cc(C(F)(C(F)(F)F)C(F)(F)F)ccc1NC(=O)c1cccc(I)c1C(=O)NC(C)(C)CS(C)(=O)=O | inactive | 
24 | O=[N+]([O-])c1ccc(Cl)c([N+](=O)[O-])c1 | inactive | 
25 | Clc1cnc(Oc2ccc(Oc3ncc(Cl)cc3Cl)cc2)c(Cl)c1 | inactive | 
26 | C#CCOC(=O)/C=C(C)/C=C/CC(C)CCCC(C)C (stereo not given) | inactive | 
27 | Cc1cc(Cl)ccc1O | inactive | 
28 | CN(N=O)C(N)=O | inactive | 
29 | CC(O)(CS(=O)(=O)c1ccc(F)cc1)C(=O)Nc1ccc(C#N)c(C(F)(F)F)c1 (stereo not given) | inactive | 
30 | CNC(=O)CSP(=O)(OC)OC | inactive | 
31 | Nc1nc(=S)[nH][nH]1 | inactive | 
32 | Oc1cc(Cl)c(Cl)cc1Cl | inactive | 
33 | C=CCCl | inactive | 
34 | CN(CCCC(O)c1cccnc1)N=O (stereo not given) | inactive | 
35 | CCOC(=O)C(SP(=S)(OC)OC)c1ccccc1 (stereo not given) | inactive | 
36 | COC(=O)c1cc(Oc2ccc(Cl)cc2Cl)ccc1[N+](=O)[O-] | inactive | 
37 | ClCc1ccccc1Cl | inactive | 
38 | OCCCCO | inactive | 
39 | ClCCN1CCOCC1 | inactive | 
